NS1 inh: qHTS Assay for Inhibitors of Influenza NS1 Protein Function; Potency, µM (doses to about 46.1 µM); 0.4% of 270,000 active; note: actives are rising curves; nearly all actives have a fitted effect of over 50% in size
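Compounds were scored for reversing the slow growth caused by influenza A NS1 in S. cerevisiae, measured by optical density at 600 nm. Assay medium contained 2% galactose at pH 6.0; NS1-free yeast of the same strain were the positive control.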
SARS PLpro yeast: qHTS of Yeast-based Assay for SARS-CoV PLP. Potency, µM (doses to about 32.9 µM), actives largely listed as activators. 0.19% of 330,000 active. S. cerevisiae expressing SARS-CoV PLpro, growth rescue; note: nearly all actives have a fitted effect of over 55% in size
Cycloheximide cs: Cycloheximide Counterscreen for Small Molecule Inhibitors of Shiga Toxin; cell reporter, cycloheximide protein synthesis inhibition counterscreen; AID 2314, 2010; max response, %; 12% of 300,000 active; in the data active = max response mostly above about 13%, no sharp cut-off; inactive = mostly below about 14%; note: read at 38.3 µM for the half of the compounds with a filed dose
Shiga inhibitor: A qHTS for Small Molecule Inhibitors of Shiga Toxin. Vero cells, Shiga toxin protein synthesis inhibition reporter. inhibition, % at 38.7 µM. AID 2315, 2010. 9.2% of 290,000 active; in the data active = inhibition mostly above about 28%, no sharp cut-off; inactive = mostly below about 43%
Hits are given with their value. In the library only some 12% were active in any assay of this set; here they are far more common. Unless noted, calls come from the whole dose curve.

What do the screens show for `C#CCO[C@@H]1C[C@H](n2ccc(NC(=O)c3ccccc3)nc2=O)O[C@@H]1CO`?
NS1 inh: inactive; SARS PLpro yeast: inactive; Cycloheximide cs: inactive; Shiga inhibitor: inactive

What do the screens show for `Cc1cccc(NC(=O)c2ccc(NCCc3ccccc3)c([N+](=O)[O-])c2)c1`?
NS1 inh: inactive; SARS PLpro yeast: inactive; Cycloheximide cs: inactive; Shiga inhibitor: inactive

How did COc1ccccc1NC(=O)NC(N)=O do in these assays?
NS1 inh: inactive; SARS PLpro yeast: inactive; Cycloheximide cs: inactive; Shiga inhibitor: inactive

What do the screens show for `Cc1cc(C(=O)COC(=O)c2ccc(Br)o2)c(C)n1Cc1ccco1`?
SARS PLpro yeast: inactive; Cycloheximide cs: 52; Shiga inhibitor: 97

How did O=C(O)c1cccc(Cn2c(Cl)c(/C=N/Nc3ccccc3)sc2=O)c1 do in these assays?
SARS PLpro yeast: inactive; Cycloheximide cs: inactive; Shiga inhibitor: inactive

How did O=C(NC(=S)Nc1ccc(N2CCOCC2)c(Cl)c1)C(c1ccccc1)c1ccccc1 do in these assays?
NS1 inh: inactive; SARS PLpro yeast: inactive; Cycloheximide cs: inactive; Shiga inhibitor: inactive

What do the screens show for `Cc1ccc2nc(NC(=O)Cc3cccs3)sc2c1`?
NS1 inh: inactive; SARS PLpro yeast: inactive; Cycloheximide cs: 50; Shiga inhibitor: 125

Results for COc1cccc(C(=O)NCc2ccc(-c3nc4ccccc4s3)cc2)c1 ?
NS1 inh: inactive; SARS PLpro yeast: inactive; Cycloheximide cs: 35.8; Shiga inhibitor: 70.3

What do the screens show for `O=C(NCCCN1CCCC1=O)c1cccc(S(=O)(=O)Nc2ccc(F)cc2)c1`?
SARS PLpro yeast: inactive

How did Cc1ccc(NC(=O)N(C2CCCCC2)C(C)c2cccnc2)cc1C (centres undefined) do in these assays?
NS1 inh: inactive; SARS PLpro yeast: inactive; Cycloheximide cs: inactive; Shiga inhibitor: inactive

What do the screens show for `FC(F)C(F)(F)C(F)(F)C(F)(F)c1cc(-c2ccccc2)n[nH]1`?
NS1 inh: inactive; SARS PLpro yeast: inactive; Cycloheximide cs: 22; Shiga inhibitor: inactive

Results for Cc1cc(N2CCOCC2)ccc1/C=C1/SC(=O)NC1=O ?
SARS PLpro yeast: inactive; Cycloheximide cs: 30.9; Shiga inhibitor: inactive

What do the screens show for `Cc1ccc2nc3sc(C(=O)N4CCOCC4)c(N)c3cc2c1`?
NS1 inh: inactive; SARS PLpro yeast: inactive; Cycloheximide cs: 30; Shiga inhibitor: 54

Results for Cc1ccc(-n2ncc(Br)c(Br)c2=O)cc1 ?
NS1 inh: inactive; SARS PLpro yeast: inactive; Cycloheximide cs: inactive; Shiga inhibitor: inactive

Results for CCc1ccc(OCC(=O)Nc2ccc(N3CCN(S(C)(=O)=O)CC3)cc2)cc1 ?
NS1 inh: inactive; SARS PLpro yeast: inactive; Cycloheximide cs: inactive; Shiga inhibitor: inactive

Results for O=C(CSc1nnc(NC(=O)c2ccccc2F)s1)NCc1ccco1 ?
NS1 inh: inactive; SARS PLpro yeast: inactive; Cycloheximide cs: 35; Shiga inhibitor: 79

How did CC(C)CC(=O)NC(=S)Nc1ccc(N2CCCC2)c(Cl)c1 do in these assays?
NS1 inh: inactive; SARS PLpro yeast: inactive; Cycloheximide cs: inactive; Shiga inhibitor: 56.5

Results for O=C(CCc1nnc(COc2ccccc2)o1)NCc1ccccc1C(F)(F)F ?
NS1 inh: inactive; SARS PLpro yeast: inactive; Cycloheximide cs: 17; Shiga inhibitor: inactive

Results for CCN(CC)CCN1C(=O)C(O)=C(C(=O)c2cccs2)C1c1ccccn1 (centres undefined) ?
NS1 inh: inactive; SARS PLpro yeast: inactive; Cycloheximide cs: 20.0; Shiga inhibitor: inactive

What do the screens show for `COc1ccc2nc(NC(=O)CSC(C)C(=O)Nc3cc(C)on3)sc2c1` (centres undefined)?
SARS PLpro yeast: inactive

Results for NS(=O)(=O)c1ccccc1NC(=S)Nc1ccccc1S(N)(=O)=O ?
NS1 inh: inactive; SARS PLpro yeast: inactive; Cycloheximide cs: inactive; Shiga inhibitor: inactive

Results for O=C(Nc1ccccc1N1CCOCC1)c1ccc(Cl)c(S(=O)(=O)NCc2ccco2)c1 ?
SARS PLpro yeast: inactive; Cycloheximide cs: 28; Shiga inhibitor: inactive

What do the screens show for `COCCNC(=S)N1CCC(c2nc(-c3ccc(N(C)C)cc3)no2)CC1`?
NS1 inh: inactive; SARS PLpro yeast: inactive; Cycloheximide cs: 24; Shiga inhibitor: inactive

What do the screens show for `Cc1cccc(C)c1OCc1nc2ccccc2c(=O)n1/N=C/c1c[nH]c2ccccc12`?
NS1 inh: inactive; SARS PLpro yeast: inactive; Cycloheximide cs: inactive; Shiga inhibitor: inactive

How did Cc1ccc(C(c2nnnn2C2CCCC2)N2CCc3ccccc32)cc1 (centres undefined) do in these assays?
NS1 inh: inactive; SARS PLpro yeast: inactive; Cycloheximide cs: 22; Shiga inhibitor: inactive

How did CC(C)COC(=O)N1C(COCc2ccccc2)CCC=CS1(=O)=O (centres undefined) do in these assays?
Cycloheximide cs: inactive; Shiga inhibitor: inactive

How did CC(=O)c1ccc(N2CCN(C(=O)c3cccc(Oc4ccccc4)c3)CC2)cc1 do in these assays?
SARS PLpro yeast: inactive; Cycloheximide cs: 35; Shiga inhibitor: inactive

Results for CC(C)(C)C(=O)NC1CCN(S(=O)(=O)c2ccc(C(F)(F)F)cc2)CC1 ?
NS1 inh: inactive; SARS PLpro yeast: inactive; Cycloheximide cs: inactive; Shiga inhibitor: inactive

Results for CC(C)(C)c1cc(-n2ccnc2)n2ncc(-c3ccc(Cl)cc3)c2n1 ?
NS1 inh: inactive; SARS PLpro yeast: inactive; Cycloheximide cs: 40; Shiga inhibitor: 59

How did Cc1cccc(Oc2ncnc(N)c2[N+](=O)[O-])c1 do in these assays?
NS1 inh: inactive; SARS PLpro yeast: inactive; Cycloheximide cs: inactive; Shiga inhibitor: inactive

What do the screens show for `CC(Sc1nc2ccccc2[nH]1)C(=O)Nc1ccccc1F` (centres undefined)?
SARS PLpro yeast: inactive; Cycloheximide cs: inactive; Shiga inhibitor: inactive

Results for Cc1ccc2nc(-c3cc(-c4ccccc4)no3)cn2c1 ?
NS1 inh: inactive; SARS PLpro yeast: inactive; Cycloheximide cs: 48.6; Shiga inhibitor: 113.5

How did COc1ccc(Nc2nc(NCCO)nc(OC)n2)cc1 do in these assays?
NS1 inh: inactive; SARS PLpro yeast: inactive; Cycloheximide cs: inactive; Shiga inhibitor: inactive

What do the screens show for `Nc1c(Cl)ncnc1NCCc1ccc(O)cc1`?
NS1 inh: inactive; SARS PLpro yeast: inactive; Cycloheximide cs: inactive; Shiga inhibitor: inactive

Results for CCOC(=O)/C(C#N)=C\c1cc(C)n(-c2ccccc2)c1C ?
NS1 inh: inactive; SARS PLpro yeast: inactive; Cycloheximide cs: 55; Shiga inhibitor: 82

What do the screens show for `O=C(NCc1ccccc1F)c1ccc2ccccc2n1`?
NS1 inh: inactive; SARS PLpro yeast: inactive; Cycloheximide cs: inactive; Shiga inhibitor: inactive

What do the screens show for `NC(=O)CSc1ncc(-c2ccccc2)[nH]1`?
NS1 inh: inactive; SARS PLpro yeast: inactive; Cycloheximide cs: 14; Shiga inhibitor: 79

Results for CCC(=O)Nc1ccc(/C(C)=N\NC(=O)c2ccc(C)s2)cc1 ?
NS1 inh: inactive; SARS PLpro yeast: inactive; Cycloheximide cs: 15; Shiga inhibitor: inactive

Results for Cc1cc(C)nc(SCC(=O)N(C)CC(=O)Nc2c(Cl)cccc2Cl)n1 ?
SARS PLpro yeast: inactive

Results for CCOC(=O)c1ccc(NC(=S)NCc2cccnc2)cc1 ?
NS1 inh: inactive; SARS PLpro yeast: inactive; Cycloheximide cs: 13; Shiga inhibitor: inactive

Screens deposited in PubChem BioAssay by National Center for Advancing Translational Sciences (NCATS).
